Screening data from PubChem BioAssay.
MPTP block: permeability transition pore inhibition. isolated mouse mitochondria, Ca2+ swelling absorbance, 30 min. inhibition, % at 10 µM. actives 1.4% (n = 360,000). AID 602449;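 active = inhibition of 50% or more, scaled per plate between neutral and stimulator controls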;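 also: 0% = DMSO wells given calcium and 100% = 1 mM EGTA wells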
TMEM16A act: activates or potentiates the mouse TMEM16A chloride channel; actives 0.3% (n = 340,000); HEK293 TMEM16A/YFP-H148Q/I152L, iodide quench fluorescence; hits give low values; Q8BHY3; B-score at 10 µM;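 active = fluorescence-ratio B-score plate-corrected deviation score at least 3 library SD below zero, with starting fluorescence score within 5 deviations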;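 also: channel opened by trigger with iodide after compound preincubation; score built on the fluorescence ratio of max minus min over baseline; more negative score means more quench and so TMEM16A activation or potentiation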
CRFR2-BP antag: antagonists of CRF-binding protein/CRF-R2 receptor complex; HEK293 CRF-R2/CRF-BP, CRF-induced calcium fluorescence; inhibition, % at 11.8 µM; actives 0.59% (n = 350,000); AID 588475;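 active = inhibition of the ligand-induced calcium signal above about 50% at the single tested concentration, limit read from the data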
TMEM16A inh: inhibitors of mouse TMEM16A calcium-activated chloride channel. HEK293 TMEM16A/YFP iodide influx fluorescence, ionomycin. normalized B-score (activity score, 25-100; higher = stronger inhibition) at 10 µM. actives 1.2% (n = 310,000);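 active = ratio plate-corrected score three or more library SD toward inhibition, starting fluorescence score within five deviations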;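 also: score derived from kinetic fluorescence span divided by baseline fluorescence per well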
CRFBP-R2 agonist: CRF-BP/CRF-R2 complex agonism | HEK293 CRF-R2/CRF-BP, calcium dye fluorescence (FLIPR); percent of saturating CRF peptide response | actives 0.46% (n = 350,000) | activation, % at 13.2 µM;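 active = activation of at least 50%, plus an integration ratio under a set limit after plate pattern correction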;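 also: plate controls were neutral control wells without compound for no effect and CRF at EC100 for full effect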
NR3A LBD binder: NR3A (human) ligand-binding domain modulation; NR3A LBD differential scanning fluorimetry, Tm shift; 0% = protein alone, 100% = glycine-bound protein; Tm shift relative to glycine control, % at 25 µM; actives 2.5% (n = 340,000); AID 1259313;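 active = melting temperature shift of at least 10% of the positive control shift, at one fixed dose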
MPTP counter: membrane potential counter-screen of mitochondrial pore inhibitors | shares compounds with MPTP block | actives 78% (n = 5,000) | AID 624504 | inhibition, % at 10 µM | isolated mitochondria, Rhodamine 123 fluorescence; in the data active = inhibition above about 22%;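 also: 0% = DMSO vehicle and 100% = positive control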
MPTP swell DR: MPTP inhibition, dose response swelling confirmation. isolated mitochondria swelling, absorbance. shares compounds with MPTP block. actives 58% (n = 780). IC50, µM; in the data active = IC50 below about 20 µM
MPTP counter DR: counter-screen for mitochondrial permeability transition pore inhibitors, dose response; actives 49% (n = 780); shares compounds with MPTP block; isolated mitochondria counterscreen, fluorescence read-out; IC50, µM; in the data active = IC50 below about 80 µM
Starred values were filed as active, the others as inactive. Sampled rows, rich in hits. Any-hit rate of the full collection: about 5.1%.

For CCOC(=O)[C@]12CCCC=C1N(CCc1ccc(OC)c(OC)c1)C(=O)[C@H](CC(=O)NCCCCc1ccccc1)C2 the results were MPTP block -0.3.
`c1ccc(C2=NN(c3ccccc3)CC2)cc1` gave MPTP block 0.6, TMEM16A act inactive, CRFR2-BP antag 0.4, TMEM16A inh inactive, CRFBP-R2 agonist -1.1 and NR3A LBD binder 1.7.
`CCOC(=O)c1sc(NC(C)=O)cc1C` gave MPTP block -0.3, TMEM16A act inactive, CRFR2-BP antag 3.4, TMEM16A inh inactive, CRFBP-R2 agonist -1.8 and NR3A LBD binder -1.2.
For Cc1occc1-c1nnc(SCC(=O)Nc2nc(C(C)(C)C)cs2)o1 the results were MPTP block 94.4*, TMEM16A act inactive, CRFR2-BP antag -1.9, TMEM16A inh inactive, CRFBP-R2 agonist -1.7, NR3A LBD binder -1.4 and MPTP counter 89.7*.
Screening CC(C)(C)c1ccc(CSc2nc(N)cc(=O)[nH]2)cc1 returned MPTP block 66.7*, TMEM16A act inactive, CRFR2-BP antag -8.4, TMEM16A inh inactive, CRFBP-R2 agonist 1.4, NR3A LBD binder -2.3 and MPTP counter 76.3*.
For Clc1ccc(C(c2ccccc2)N2CCNCC2)cc1 (stereo unspecified) the results were MPTP block 79.9*, TMEM16A act inactive, CRFR2-BP antag -50.0, TMEM16A inh inactive, CRFBP-R2 agonist -0.3, NR3A LBD binder 0.5, MPTP counter -12.1, MPTP swell DR 6.69* and MPTP counter DR >80.
Screening CC(C)(C)CN1CCNC[C@H]1Cc1cccc2ccccc12 returned MPTP block 55.1*, TMEM16A act inactive, CRFR2-BP antag -3.2, TMEM16A inh inactive, CRFBP-R2 agonist -0.8, NR3A LBD binder -0.5, MPTP counter -9.4, MPTP swell DR 7.13* and MPTP counter DR 66.3*.
CC(C)c1ccc(COc2ccc(C(=O)N3CCOCC3)cc2)cc1 was read as MPTP block 67.4*, TMEM16A act inactive, CRFR2-BP antag -3.5, TMEM16A inh inactive, CRFBP-R2 agonist -1.3, NR3A LBD binder -1.2 and MPTP counter 49.0*.
`CCOC(=O)c1[nH]c(C)c(C(=O)N2CCCC(Nc3ccc(C)c(C)c3)C2)c1C` (stereo unspecified) gave MPTP block 0.7, TMEM16A act inactive, CRFR2-BP antag -14.5, TMEM16A inh inactive, CRFBP-R2 agonist 1.7 and NR3A LBD binder -3.6.
O=C(NN1C(=O)c2cc(Br)ccc2NC1c1cc(Br)cc(Br)c1O)c1ccncc1 (stereo unspecified) was read as MPTP block 88.5*, TMEM16A act inactive, CRFR2-BP antag -17.4, TMEM16A inh inactive, CRFBP-R2 agonist 7.1, NR3A LBD binder -0.3 and MPTP counter 51.6*.
Screening COC(=O)/C=C1/SC(=Nc2ccc(Cl)c(Cl)c2)NC1=O returned MPTP block 58.4*, TMEM16A act inactive, CRFR2-BP antag 17.3, TMEM16A inh inactive, CRFBP-R2 agonist 2.3, NR3A LBD binder 17.7* and MPTP counter 24.9*.
Screening NCCCCCc1cn([C@@H](CCC(=O)O)C(=O)NCCCCCCCCCCC(=O)N2CCNCC2)nn1 returned MPTP block -0.3, TMEM16A act inactive, CRFR2-BP antag 16.6, TMEM16A inh inactive, CRFBP-R2 agonist -3.3 and NR3A LBD binder 0.6.
O=[N+]([O-])c1cccc(NC(=S)Nc2nc(-c3ccccc3Cl)cs2)c1 was read as MPTP block 86.6*, TMEM16A act inactive, CRFR2-BP antag -2.2, TMEM16A inh inactive, CRFBP-R2 agonist 5.8, NR3A LBD binder 16.8* and MPTP counter 76.2*.
Screening Cc1cc(SCC(=O)N/N=C/c2ccc(C(=O)O)cc2)nc2ccccc12 returned MPTP block 0.4, TMEM16A act inactive, CRFR2-BP antag 7.8, TMEM16A inh inactive, CRFBP-R2 agonist -0.1 and NR3A LBD binder 1.5.
For CC(=O)N(\C=C/C=C/C=C1\Sc2ccccc2C1=O)c1ccccc1 the results were MPTP block 61.8*, TMEM16A act inactive, CRFR2-BP antag -29.7, TMEM16A inh inactive, CRFBP-R2 agonist 12.0, NR3A LBD binder -4.0 and MPTP counter 62.4*.
`N#C/C(=N\Nc1ccc(Cl)cc1)C(=O)c1ccccc1` gave MPTP block 95.9*, TMEM16A act inactive, CRFR2-BP antag 83.3*, TMEM16A inh inactive, CRFBP-R2 agonist 43.5, NR3A LBD binder 7.0 and MPTP counter 82.9*.
Screening NC1=NC[C@H](Cc2ccc(O)cc2)N1CCC12CC3CC(CC(C3)C1)C2 returned MPTP block 50.4*, TMEM16A act inactive, CRFR2-BP antag 0.4, TMEM16A inh inactive, CRFBP-R2 agonist -1.8, NR3A LBD binder -2.0 and MPTP counter 0.6.
`Cc1cn2c(=O)c(C(=O)N3CCN(c4ccccc4Cl)CC3)cnc2s1` gave MPTP block -1.7, TMEM16A act inactive, CRFR2-BP antag -8.6, TMEM16A inh inactive, CRFBP-R2 agonist -1.2 and NR3A LBD binder -1.9.
For Cc1ccc2c(c1)c1c3n2CCN(C(=O)CN2CCN(C)CC2)C3CCC1 (stereo unspecified) the results were MPTP block 75.0*, TMEM16A act inactive, CRFR2-BP antag 17.0, TMEM16A inh inactive, CRFBP-R2 agonist 1.4, NR3A LBD binder 0.1, MPTP counter -8.3, MPTP swell DR 19.7* and MPTP counter DR >80.
Screening c1ccc(-c2ccc(OCCCNC3CCCC3)cc2)cc1 returned MPTP block 88.3*, TMEM16A act inactive, CRFR2-BP antag -32.8, TMEM16A inh inactive, CRFBP-R2 agonist 0.1, NR3A LBD binder 0.6, MPTP counter -6.8, MPTP swell DR 5.22* and MPTP counter DR 46*.
COc1ccc(-c2nnn(Cc3ccccc3)n2)cc1 was read as MPTP block 0.2, TMEM16A act inactive, CRFR2-BP antag 5.7, TMEM16A inh inactive, CRFBP-R2 agonist -1.0 and NR3A LBD binder 0.5.
`C[C@H](CO)N1C[C@H](C)[C@H](CN(C)S(=O)(=O)c2cccc(F)c2)Oc2cc(Br)ccc2S1(=O)=O` gave MPTP block -1.7, CRFR2-BP antag -9.5 and CRFBP-R2 agonist -0.5.
`Cc1ccc(C)c(S(=O)(=O)Nc2ccc(C(=O)N3CCC3)cc2)c1` gave MPTP block -0.1, TMEM16A act inactive, CRFR2-BP antag 4.6, TMEM16A inh inactive, CRFBP-R2 agonist -0.3 and NR3A LBD binder -4.7.
COc1cc([C@@H]2c3cc4c(cc3[C@@H](O[C@@H]3O[C@@H]5CO[C@@H](C)O[C@H]5[C@H](O)[C@H]3O)[C@H]3COC(=O)[C@H]23)OCO4)cc(OC)c1O was read as MPTP block -2.7, TMEM16A act inactive, CRFR2-BP antag -13.9, TMEM16A inh inactive, CRFBP-R2 agonist -0.7 and NR3A LBD binder -1.1.
